Assay outcomes from PubChem.
AmpC inh detg: blocks E. coli AmpC beta-lactamase in detergent assay; Potency, µM (titrated, usually from 114 µM), for the others: at the top dose activity change, negative = inhibition, hits mostly inhibitors; AmpC hydrolysis of nitrocefin, absorbance 480 nm, 0.01% Triton; P00811; 370,000 compounds, 0.041% hits;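 further: 0% = no-compound wells and -100% = no-enzyme wells; nearly all actives have a fitted effect of over 25% in size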
Target sequence (P00811 whole entry, looked up): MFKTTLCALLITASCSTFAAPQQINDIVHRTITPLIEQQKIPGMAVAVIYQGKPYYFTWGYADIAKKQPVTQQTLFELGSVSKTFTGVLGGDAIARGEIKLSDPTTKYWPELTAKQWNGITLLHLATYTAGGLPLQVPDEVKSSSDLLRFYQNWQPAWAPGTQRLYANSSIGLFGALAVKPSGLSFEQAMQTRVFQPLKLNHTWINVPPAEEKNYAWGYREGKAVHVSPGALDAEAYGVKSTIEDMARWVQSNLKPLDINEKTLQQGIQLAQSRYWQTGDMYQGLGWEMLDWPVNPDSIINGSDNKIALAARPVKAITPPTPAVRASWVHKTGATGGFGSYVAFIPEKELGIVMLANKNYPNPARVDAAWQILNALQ
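20 mM phosphate pH 7.0 + 0.01% (detergent screen) or 0.0001% Triton X-100; 5.3 nM AmpC reagent; cpd preinc 15 min RT; nitrocefin (800 uM stock) to start; A480 q20 s × 4 min; Activity was normalised to no-enzyme and no-compound control wells.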
AMA1 RON2 block: inhibitors of Plasmodium falciparum AMA1-RON2 interaction; AlphaScreen AMA1-biotinylated RON2 peptide binding; Potency, µM (top dose mostly 58.2 µM), for inactives: top-dose activity change, negative = inhibition, most hits filed as inhibitors; 360,000 compounds, 0.2% hits; AID 720542;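 further: 0% = vehicle wells and -100% = peptide control; nearly all actives have a fitted effect of over 45% in size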
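AMA1 (3D7) with his tag at 25 nM final met compounds first, then biotinylated RON2 peptide at 25 nM; detection used donor plus acceptor beads, 10 µg/mL apiece, read by AlphaScreen after 30 min at room temperature.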
AmpC inh no detg: blocks E. coli AmpC beta-lactamase in detergent-free assay; P00811; AmpC nitrocefin hydrolysis, absorbance 480 nm, 0.0001% Triton; Potency, µM (highest dose often 57.1 µM), for inactives: at the highest dose activity change, negative = inhibition, usual class: inhibitors; 330,000 compounds, 0.52% hits; AID 485341;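 further: plate controls were no compound for no effect and no enzyme for full effect; nearly all actives have a fitted effect of over 20% in size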
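20 mM phosphate pH 7.0 + 0.01% (detergent screen) or 0.0001% Triton X-100; 5.3 nM AmpC reagent; cpd preinc 15 min RT; nitrocefin (800 uM stock) to start; A480 q20 s × 4 min; Activity was normalised to no-enzyme and no-compound control wells.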
Pf growth 96h: inhibits malaria parasite growth, 96 h. P. falciparum luciferase reporter growth, 96 h. Potency, µM (titrated, usually from 28.7 µM), inactives show at the highest dose activity change, negative = inhibition, hits mostly inhibitors. AID 504834. 320,000 compounds, 6.9% hits
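Readout is luminescence from an integrated firefly luciferase in P. falciparum. Red cells, 2% hematocrit and 0.05% parasitemia final, were cultured with compound through two parasite generations (96 hours) at 37 C, 5% CO2.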
Pf growth 48h: inhibits P. falciparum growth in the first generation, 48 h. P. falciparum luciferase growth in erythrocytes, 48 h. Potency, µM (doses to about 28.7 µM), inactives show top-dose activity change, negative = inhibition, actives largely listed as inhibitors. 310,000 compounds, 5.9% hits. AID 504832
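Cell-based growth assay: transgenic P. falciparum expressing firefly luciferase, cultured in red cells within RPMI 1640 containing 0.5% w/v Albumax, 24 mM bicarbonate and gentamycin. A drop in luciferase activity indicates inhibition.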
HCV inhibitor: HCV inhibition; Huh7.5.1 HCVcc-Cre infection, luciferase reporter, 44 h; Potency, µM (titrated, usually from 41.8 µM), for inactives: top-dose activity change, negative = inhibition, usual class: inhibitors; 340,000 compounds, 3.4% hits; AID 651820
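HCVcc-Cre virus at an moi near 0.5 was added right after compound to cells cultured 4 h from seeding (1,000 cells/well). Luciferase activity was determined 44 h later, 15 min after substrate addition at RT.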
* = called active by the depositor; ? = inconclusive; . = no result shown; [ ] = dose if it differs, or a comment. Shown are actives, neighbours in structure and some others; about 11% of the full set was active somewhere. The call rests on the fitted dose curve; in most records, active means well fitted curve in the direction sought with a large enough effect; inconclusive means small, poorly fitted or top-dose-only effect, or another doubt; inactive means no such curve, though single readings can be large; an effect the other way counts as inactive or inconclusive. Unless noted, on the % scale 0 is the no-effect control and ±100 the full control effect; potency means the concentration at half of the fitted maximal effect.

SMILES | AmpC inh detg | AMA1 RON2 block | AmpC inh no detg | Pf growth 96h | Pf growth 48h | HCV inhibitor
COc1cccc(-n2nnnc2SCC(=O)c2ccc(NC(C)=O)cc2)c1 | -16% | 6% | -12% | 2%[5.75 µM] | 5% | -1%
CN(C(=O)COC(=O)c1nc(Cl)c(Cl)c(Cl)c1Cl)C1CCS(=O)(=O)C1 (stereo not drawn) | 1% | -3% | 11% | 51%[1.15 µM] | 31%[1.15 µM] | 10µM*
Cc1ccc(Nc2nc(-c3cccnc3)nc3ccccc23)cc1 | 1% | 1% | -3% | 5% | 15µM* | 1.1µM*
COc1ccc(C(=O)Nc2ccccc2C(=O)Nc2cc(C)ccn2)cc1 | ? | -1% | -7% | -23% | 113% | ?
CCNC(=S)NCCN1CCCCC1 | -6% | 6% | -14% | 12µM* | . | 17%
O=C(Nc1c2c(nn1-c1ccc(F)cc1)CS(=O)(=O)C2)C1CCCC1 | -12% | -3% | -13% | 10µM* | 4% | 1%
CC1=C(C(=O)NC2CCCc3c2cnn3-c2cccc(C)c2C)OCCO1 (stereo not drawn) | 3% | 6% | 47% | 30% | ? | 3.5µM*
CC(C)CC(=O)NC(c1ccccc1)c1c(O)ccc2ccccc12 (stereo not drawn) | -14% | -2% | -33% | ? | ? | 9%
O=C(Nc1ccnn1C1CCN(Cc2cc(Cl)ccc2O)CC1)c1cccnc1 | -2% | -8% | -11% | 26% | ? | -10%
Cc1ccc(C(=O)N/C(=C\c2ccc(Cl)cc2)C(=O)NC2CCCCC2)cc1 | -5% | . | . | . | . | .
FC(F)(F)c1ccc(/C=N/NC(=S)NC2CCCCC2)cc1 | -12% | 65% | -34%[11.4 µM] | 3.3µM* | ? | 7%
CCOC(=O)c1ccc(NC(=O)CCCn2c(=O)c3cccn3c3cccnc32)cc1 | -2% | . | . | . | . | .
Cc1ccc(-c2nc3c(c(SCC(=O)N4CCOCC4)n2)Cc2c(CO)cnc(C)c2O3)cc1 | 3% | -13% | 160% | -14% | 7.4µM* | ?
O=C(CN1CCOCC1)NNC(=S)Nc1ccc(Cl)cc1 | -13% | 107% | -26% | -12%[5.75 µM] | 5% | 6%
Cc1cc(C)nc(SCc2ccc(C(=O)N/N=C/c3cccc(O)c3O)cc2)n1 | -13% | 29% | -45% | 4.7µM* | 10µM* | 13µM*
O=C(NCCc1ccc(Cl)cc1)c1ccc(CSCc2ccccc2Cl)o1 | 7% | . | . | . | . | .
Cc1ccc(NC(=S)NC2CC3CCC(C2)N3Cc2ccco2)cc1C (stereo not drawn) | 1% | -6% | -29% | 12µM* | ? | -11%
CCC(NC(=O)c1cc(COc2cncc(Cl)c2)on1)c1ccc(C)cc1 (stereo not drawn) | 3% | -12% | -8% | 5.2µM* | 53% | -22%
CCc1ccc(-n2nc3ccc(NC(=O)COc4ccc(OC)cc4)cc3n2)cc1 | 2% | . | . | . | . | .
Cc1ccccc1C(=O)Nc1nc(-c2ccc(Br)cc2)ns1 | 13% | . | . | . | . | .
Cc1ccc(-c2nc(CSCC(=O)NCCN3CCN(Cc4ccccc4)CC3)c(C)o2)cc1 | 1% | -3% | 170% | -11% | -14% | 13µM*
CC(=O)N1CCSc2ccc(S(=O)(=O)NCCc3ccc(Cl)cc3)cc21 | 0% | -6% | -6% | ? | -16% | 11µM*
O=C(NCC(c1cccs1)N1CCOCC1)c1ccccc1NS(=O)(=O)c1cc([N+](=O)[O-])ccc1Cl (stereo not drawn) | -1% | -6% | -4% | 13µM* | ? | 6%
Cc1ccc(S(=O)(=O)c2cc3c(=O)n4ccccc4nc3n(Cc3ccco3)c2=N)cc1C | -11% | 22% | 23% | 12µM* | ? | ?
CC1(C)Cc2cccc(OCC(=O)N3CCN(c4ccccc4Cl)CC3)c2O1 | ? | -13% | 32% | ? | ? | ?
SMILES | AmpC inh detg | AMA1 RON2 block | AmpC inh no detg | Pf growth 96h | Pf growth 48h | HCV inhibitor
CCN1CCN(C(=O)c2ccc(OC3CCN(CCc4ccccc4)CC3)cc2)[C@@H](C)C1=O | 0% | 10% | 26% | 3.7µM* | ? | 0%
CCN(CC)S(=O)(=O)c1ccc(-c2csc(=Nc3cccc(C(F)(F)F)c3)n2Cc2ccc3c(c2)OCO3)cc1 | -1% | . | . | . | . | .
CC(=O)N1c2ccc(S(=O)(=O)N3CCCCCC3)cc2CC1C(=O)NC(C)C (stereo not drawn) | 5% | . | . | . | . | .
Cc1ccccc1C(O)(Cc1ccccc1)C1CN2CCC1CC2 (stereo not drawn) | -9% | 37% | 3% | 10µM* | . | ?
O=c1c(-c2cc(-c3ccccc3)nc3c2COc2ccccc2-3)coc2ccc(Cl)cc12 | -2% | . | . | . | . | .
CN(C)c1ccc(-c2nc(-c3ccco3)no2)cc1[N+](=O)[O-] | -4% | . | . | . | . | .
CCCc1c(C(=O)OCC)nnc2c(-c3ccccc3)c(C)nn12 | -2% | . | . | . | . | .
Cc1cccc(NC(=S)N(CCN2CCOCC2)Cc2ccccc2F)c1 | ? | -21% | 44% | ? | ? | -30%
COc1ccc(S(=O)(=O)NCc2nc(-c3ccccc3)no2)cc1 | 17% | . | . | . | . | .
CC(C)OP(=O)(OC(C)C)C1(O)C(=O)Nc2ccccc21 (stereo not drawn) | 1% | -18% | -3% | 2.6µM* | -1% | 1%
Cc1ccc(S(=O)(=O)NCCC(=O)NNC(=O)c2ccccc2O)cc1C | -10% | 105% | -9% | 8% | -5% | 3.2µM*
CCn1c(NC(=O)c2cccc(Cn3cc(Cl)cn3)c2)nc2ccccc21 | ? | 127% | -21% | ? | 10µM* | 14µM*
Cn1c(=O)c(=O)n(C)c2cc(S(=O)(=O)CCC(=O)N3CCOCC3)ccc21 | 6% | 4% | 4µM* | ? | 36% | 1%
O=[N+]([O-])c1ccc(/C=N/Nc2nc3ccccc3o2)cc1 | -6% | 1% | -4% | 9.3µM* | 129% | 11%
Cn1c(=O)oc2cc(S(=O)(=O)N3CCOCC3)ccc21 | -8% | 2% | . | 52% | ? | 5%
COc1ccc(CCNC(=O)c2ccc3c(c2)OCO3)cc1 | ? | 5% | -13% | -3% | 32% | 2%
